# Source: PubChem
# Peg3 prom inh-1 – reduces Peg3 promoter-driven luciferase expression in HeLa. HeLa PEG-Prom luciferase reporter, luminescence, overnight. inhibition, % at 20 µM. actives 1.7% (n = 360,000). AID 588405;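 active = inhibition of at least 50% at 20 µM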
# HSP90 refold inh – blocks HSP90-mediated luciferase refolding in reticulocyte lysate; Rabbit reticulocyte lysate, luciferase refolding luminescence, 3 h; inhibition, % at 5.6 µM; actives 0.91% (n = 290,000); AID 1789;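 active = inhibition above the screen-wide mean plus 3 SD, computed separately per campaign, cut at about 16% in these data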;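 note: 0% = DMSO wells and 100% = 60 µM geldanamycin wells; inhibitors lower the luminescence because luciferase stays unfolded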
# KKLEB cytotox – counter-screen for CF NF-kB inhibitors: cytotoxicity; KKLEB CF airway cells viability, ATPlite luminescence, overnight; active compounds read low; cells stimulated with P. aeruginosa culture filtrate; activity change (cytotoxicity), % at 5 µM; actives 0.36% (n = 360,000); AID 602141;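 active = corrected activity change at or below -50% at 5 µM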
# LGR2 antag – Drosophila LGR2 receptor signaling inhibition; HEK293 LGR2, CRE-luciferase, bursicon-stimulated, 4 h; inhibition, % at 9.99 µM; actives 0.35% (n = 380,000); AID 720647;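 active = drop in luminescence signal, shown as inhibition above about 50% in the replicate tests, limit read from the data, passing the limit was not always enough; inconclusive = probably only some replicates passing the limit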;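 note: agonist challenge used bursicon conditioned medium at about half maximal strength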
# Mdm2-MdmX inh – human Mdm2/MdmX binding inhibition; O15151+Q00987; SaOS-2 split-luciferase Mdm2/MdmX complementation, luminescence; AID 485346; actives 3% (n = 330,000); inhibition, % at 8 µM;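 active = inhibition of at least 50% at 8 µM in the primary screen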
# CF NFkB block – cystic fibrosis NF-kB activation inhibition; inhibition, % at 5 µM; KKLEB NF-kB-GFP reporter, PAF-induced, GFP fluorescence overnight; actives 0.86% (n = 360,000);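 active = at least 50% inhibition at 5 µM, scaled per plate between neutral and stimulator controls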;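 note: PAF is a Pseudomonas aeruginosa culture filtrate used as stimulus; plate controls were PAF-stimulated DMSO wells for no effect and unstimulated DMSO wells for full effect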
# Peg3 prom inh-2 – Peg3 promoter inhibition confirmation. inhibition, % at 20 µM. HeLa PEG-Prom luciferase reporter, luminescence, overnight. AID 602417. actives 84% (n = 1,300). shares compounds with Peg3 prom inh-1;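 active = at 20 µM dose, 40% or more inhibition averaged across four replicates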
# * hit, by the source's call; ? = inconclusive; . = no result given. An excerpt weighted towards active compounds, which were near 3.6% of everything screened.
SMILES,Peg3 prom inh-1,HSP90 refold inh,KKLEB cytotox,LGR2 antag,Mdm2-MdmX inh,CF NFkB block,Peg3 prom inh-2
COc1cccc(-c2cc(=O)c3cc(NC(=O)c4ccc(Cl)cc4)ccc3[nH]2)c1,-1.4,-0.9,-4.7,-7.7,42.7,12.8,.
CC(C)n1nc(C(=O)Oc2cc(Cl)ccc2Cl)c2ccccc2c1=O,53.5*,-8.1,-13.4,17.3,-2.7,9.2,65.1*
COCC(=O)Nc1ccc2c(c1)C(=O)N(C)[C@H]1CC[C@H](CC(=O)NCCc3ccccc3)O[C@H]1CO2,.,.,.,-10.8,.,.,.
C[C@@H]1CN([C@@H](C)CO)C(=O)c2cc(C3=CCCCC3)cnc2O[C@@H]1CN(C)C(=O)c1ccccc1,.,.,.,-17.0,.,.,.
COc1cc(CNC(C)(C)CO)cc(Br)c1OCc1ccc(Cl)cc1,80.7*,2.6,-11.0,2.8,49.5,12.6,91.1*
CCN(CC)CCNc1cccc2sc3ccccc3c(=O)c12,100.8*,.,-8.7,.,.,-12.6,68.2*
COc1cc(C=NO)nc(-c2ccccn2)c1,52.2*,.,-16.4,3.7,.,18.0,64.6*
Cc1ccc(S(=O)(=O)N[C@@H]2CC[C@@H](CCNC(=O)Cc3ccccn3)O[C@H]2CO)cc1,.,.,.,-20.1,.,.,.
CC1=NN(c2nc(-c3ccc(C)cc3)cs2)C(=O)C1N=Nc1ccc(C(N)=O)cc1 (stereo unspecified),102.4*,-3.8,-66.1*,13.9,.,76.1*,30.4
O=C1c2cccc3cccc(c23)C(=O)N1CCCN(C(=O)c1cccs1)c1cccc(F)c1,52.2*,-5.7,-12.1,12.8,47.3,-9.4,33.4
COCCCNCCCOc1ccc(Cl)cc1C(C)(C)C,61.8*,-2.8,-1.9,-1.3,43.9,3.5,39.5
CC(C)(C)S(=O)N1Cc2cc(C(=O)NCc3ccc(Oc4ccccc4)cc3)nc(-c3cccc(-c4cc5ccccc5o4)c3)c2[C@@H]1CCO (stereo partly specified),80.1*,.,-10.0,4.9,.,-1.3,22.4
CS(=O)(=O)Nc1cccc(NC(=O)C2Cc3c(-c4ccccc4)ccnc3O2)c1 (stereo unspecified),51.3*,.,-0.9,9.6,.,1.2,56.7*
CS(=O)(=O)c1ccc(-c2sc3ccccc3c2C#CCCO)cc1,54.0*,.,3.0,-5.5,17.3,-4.2,60.0*
Cc1ccc(C)c(SCC(=O)OC/C(O)=C(\C#N)c2nc3ccccc3[nH]2)c1,30.5,2.3,8.5,-18.1,.,-37.3,.
COc1ccc(-c2ccc3[nH]c4c(c3c2)CCN2C[C@@H]([C@H](C)O)[C@@H](N(C)C(=O)Nc3cc(Cl)cc(Cl)c3)C[C@@H]42)cc1,63.6*,.,1.4,-10.0,.,0.6,60.9*
CCCSCCCNC(=O)Cn1nc(CC)n2c(cc3c(OC)cccc32)c1=O,54.0*,1.2,-6.5,-0.8,39.9,-0.9,18.3
COc1ccc(NC(=O)CCN2C(=O)c3ccccc3C2=O)c(OC)c1,15.4,3.8,-1.1,2.4,3.8,21.0,.
N#CCSc1nnc(COc2cccc3ccccc23)n1-c1ccccc1,4.4,-1.5,-12.3,.,25.1,25.1,.
OCCN(C=NC1=NN(c2cccc(C(F)(F)F)c2)CC1)CCO,-22.9,-10.1,-2.1,.,9.6,0.5,.
N/C(=N\OC(=O)c1ccccc1)C(Cc1ccccc1)C(=O)NOC(=O)c1ccccc1 (stereo unspecified),99.3*,.,-17.1,-7.5,.,9.4,98.8*
CCC(=C(c1ccc(OC)cc1)c1ccc(OC)cc1)c1cn(CC(O)CN2CCN(C)CC2)c2ccccc12 (stereo unspecified),104.7*,3.0,-24.7,25.4,.,21.1,100.8*
COC(=O)CSC1=NS(=O)(=O)c2ccccc21,73.6*,1.6,2.3,.,10.7,7.3,80.5*
Cc1nc(-c2ccc(F)cc2)c(CC(=O)N(C)CC(=O)Nc2ccc(Cl)c(C(F)(F)F)c2)s1,57.8*,.,-25.7,11.6,.,19.4,56.3*
COc1ccc(-c2csc(NC(=O)c3cccc(N4C(=O)CCC4=O)c3)n2)cc1C,-13.3,2.3,4.8,18.6,13.1,-16.6,.
SMILES,Peg3 prom inh-1,HSP90 refold inh,KKLEB cytotox,LGR2 antag,Mdm2-MdmX inh,CF NFkB block,Peg3 prom inh-2
COc1cc(-c2cc(C(=O)Nc3cc(S(=O)(=O)N4CCOCC4)ccc3C)c3ccccc3n2)cc(OC)c1OC,53.5*,.,-7.2,0.9,40.2,15.0,53.3*
COc1ccc2c(C#CCCO)c(-c3ccc(S(C)(=O)=O)cc3)sc2c1,50.2*,.,-19.4,0.2,41.9,7.0,42.2*
CCC(C)n1cnc2c(c1=O)c1nc3ccccc3nc1n2-c1ccc2c(c1)OCCO2 (stereo unspecified),56.0*,3.3,-16.8,.,11.9,9.4,18.3
O=C(c1ccc(CS(=O)c2ccccc2Cl)o1)N1CCN(c2ccccc2)CC1 (stereo unspecified),6.3,1.8,-18.8,-6.3,46.2,29.9,.
COc1cccc(-c2ccc([C@@H]3[C@H]4CN(C(=O)CN5CCOCC5)CC(=O)N4[C@H]3CO)cc2)c1,.,.,.,7.0,.,.,.
C[C@H]1CN([C@@H](C)CO)C(=O)c2cc(C3=CCCCC3)cnc2O[C@@H]1CN(C)C(=O)c1cccnc1,.,.,.,-5.5,.,.,.
O=C(CN1CCOCC1)NCC[C@@H]1CC[C@H](NC(=O)Nc2ccc(C(F)(F)F)cc2)[C@H](CO)O1,.,.,.,-37.2,.,.,.
O=C(c1cc([N+](=O)[O-])cc([N+](=O)[O-])c1)N1CCN(C(=O)c2ccco2)CC1,6.5,9.3,-0.9,-3.4,7.4,-3.7,.
Cc1ccc(C)c(S(=O)(=O)N2CCN(c3nc(-c4cccnc4)nc4ccccc34)CC2)c1,63.5*,.,1.8,.,37.6,13.2,47.2*
Cc1sc2nc(C(C)C)nc(SCC(=O)NCc3ccco3)c2c1C,59.0*,1.3,-9.5,14.9,10.6,-6.5,31.5
CCOc1ccc(Nc2cc(C)nc(N3CCOCC3)n2)cc1,-19.6,-7.7,-0.1,.,-13.0,12.1,.
COc1ccc(NC(=O)C2CC(=O)N/C(=N/N=C/c3ccco3)S2)cc1 (stereo unspecified),2.7,-8.3,1.0,-17.1,15.5,15.3,.
C=CCn1nc([N+](=O)[O-])nc1Sc1cccc2cccnc12,53.6*,-6.2,7.3,.,32.9,-6.5,25.6
O/N=C/c1cccc[n+]1CCCCCC[n+]1ccccc1/C=N/O,1.5,-0.3,2.2,-2.1,17.3,-2.8,.
CC(=O)Nc1ccc(Oc2ccccc2)cc1,-4.5,2.2,3.3,4.4,14.4,10.1,.
NC1=C(Br)C(=O)c2ncccc2C1=O,102.3*,.,-64.4*,101.0*,.,79.4*,99.3*
COc1ccc(OC)c(C(=O)c2ccc(C(=O)c3cc(OC)ccc3OC)cc2)c1,23.2,0.0,-10.9,7.5,18.8,26.2,.
